A number with no mark means an inactive call. The source made the active and inactive calls. The call rests on the fitted dose curve; in most records, active means well fitted curve in the direction sought with a large enough effect in the repeat runs; inconclusive means weak or mixed curves; inactive means flat fitted curve, though single readings scatter.
Assay: qHTS assay to test for compound auto fluorescence at 535 nm (green) in HepG2 cell free culture (AID 720686)
Details: Cell-free medium, green autofluorescence 485/535 nm; series mostly up to 91.3 µM; fluorescence, % of fluorescein control: at the top concentration
On the % scale 0 is the no-effect control and ±100 the full control effect.

Compound	fluorescence, % of fluorescein control	outcome
NC(=O)CI	0.0128%	–
O=C(CCl)c1ccc(Cl)cc1Cl	–	inactive
CO/C=C(/C(=O)OC)c1ccccc1COc1cccc(C(F)(F)F)n1	0.177%	–
[CH3][Sn]([CH3])([Cl])[Cl]	–	inactive
Cc1ccc(-c2c(Cl)nc(C#N)n2S(=O)(=O)N(C)C)cc1	-0.0468%	–
CCN(C)N=O	0.0301%	–
CCC(Br)(CC)C(=O)NC(N)=O	0.0863%	–
N#Cc1cc(I)c(O)c(I)c1	-0.026%	–
O=[N+]([O-])C(Br)(CO)CO	–	inactive
COCCOCCO	0.172%	–
Nc1ccc(N=Nc2ccc(-c3ccc(N=Nc4c(S(=O)(=O)O)cc5cc(S(=O)(=O)O)c(N=Nc6ccccc6)c(O)c5c4N)cc3)cc2)c(N)c1	0.104%	–
O=C1C(Cl)C(CCl)CN1c1cccc(C(F)(F)F)c1 (centres undefined)	0.0376%	–
CCOC(=O)[C@]1(c2ccccc2)Oc2ccccc2[C@@H]1N	-0.0197%	–
O=C1NCN(c2ccccc2)C12CCN(CCCOc1ccc(F)cc1)CC2	0.0344% [at 46 µM]	–
CCC(C)(NC(=O)c1cc(Cl)c(C)c(Cl)c1)C(=O)CCl (centres undefined)	-0.0176%	–
NS(=O)(=O)C(F)(F)C(F)(F)C(F)(F)C(F)(F)C(F)(F)C(F)(F)C(F)(F)C(F)(F)F	0.0405%	–
CCn1cc[n+](C)c1	–	inactive

Compound	fluorescence, % of fluorescein control	outcome
O=NN1CCNCC1	0.0018% [at 95.7 µM]	–
CC(=O)c1cc2c(cc1C)C(C)(C)C(C)CC2(C)C (centres undefined)	0.013%	–
O=C=Nc1ccc(Cl)cc1	-0.0304%	–
CCOP(=S)(OCC)Oc1cc(Cl)c(Br)cc1Cl	0.0783%	–
C=CCN1CC[C@]23c4c5ccc(O)c4O[C@H]2C(=O)CC[C@@]3(O)[C@H]1C5	–	inactive
Nc1ccc([N+](=O)[O-])cc1[N+](=O)[O-]	-0.0063%	–
CC(C)N(CCC(C(N)=O)(c1ccccc1)c1ccccn1)C(C)C (centres undefined)	-0.0278% [at 46 µM]	–
C(=NC1CCCCC1)=NC1CCCCC1	–	inactive
CC1(C)CCC(Cc2ccc(Cl)cc2)C1(O)Cn1cncn1 (centres undefined)	0.0518%	–
ClCc1ccccc1	0.0027%	–
O=C(O)c1ccccc1C(=O)Nc1cccc2ccccc12	0.0159%	–
Clc1cccc2ccccc12	0.0098%	–
CCCCN=C=O	-0.0468%	–
CN1C(=O)C(O)N=C(c2ccccc2)c2cc(Cl)ccc21 (centres undefined)	–	inactive
Cn1cc[n+](C)c1 (tested in a mixture with another compound)	0.0008%	–
C=COC(C)=O	0.0306% [at 95.7 µM]	–
COC(C)(C)CCC[C@H](C)C/C=C/C(C)=C/C(=O)OC(C)C	0.001%	–
